The first assay has as its target T1, Aspartate--tRNA(Asp/Asn) ligase (Mycobacterium tuberculosis (strain ATCC 25618 / H37Rv)) (UniProt P9WFW3). Also: in the data most compounds retested in dose-response had high values.
T1 sequence (whole entry): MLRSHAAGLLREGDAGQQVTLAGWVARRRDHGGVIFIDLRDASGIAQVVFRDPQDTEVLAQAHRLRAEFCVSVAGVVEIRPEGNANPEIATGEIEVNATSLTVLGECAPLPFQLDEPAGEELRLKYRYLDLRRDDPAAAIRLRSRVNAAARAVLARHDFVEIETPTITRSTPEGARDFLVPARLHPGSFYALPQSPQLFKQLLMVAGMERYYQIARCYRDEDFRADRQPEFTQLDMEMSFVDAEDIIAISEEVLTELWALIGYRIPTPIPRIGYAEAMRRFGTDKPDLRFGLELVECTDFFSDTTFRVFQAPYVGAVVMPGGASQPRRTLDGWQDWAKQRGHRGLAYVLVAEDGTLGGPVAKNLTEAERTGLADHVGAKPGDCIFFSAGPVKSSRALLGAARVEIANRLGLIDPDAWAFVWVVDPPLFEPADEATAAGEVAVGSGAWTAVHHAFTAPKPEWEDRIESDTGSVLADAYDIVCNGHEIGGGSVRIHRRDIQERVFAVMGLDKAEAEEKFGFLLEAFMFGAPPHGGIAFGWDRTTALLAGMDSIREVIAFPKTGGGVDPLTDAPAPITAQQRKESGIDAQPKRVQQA
As to the kind of experiment: Assay for Asp RNA synthetase-1 from Mycobacterium tuberculosis. The note with it: 30 µM. More on the design: scale not given: direction of the effect not stated beside the values. It is filed as functional.
`Cc1ccc2cnn(CCC(=O)NCc3c(C)nn(C)c3C)c2c1`: the Percent Effect is 8.17%.
Still for that read-out and setting: the result for `Cc1noc(C2CCC3(CCN(C(=O)c4c(C)noc4C)CC3)O2)n1` (stereo not given) reads -3.06%.
As for `Cc1noc([C@H]2C[C@@H]3CCN(CC4CC4)C[C@H]3O2)n1`, the Percent Effect was determined as 6.95%.
In the case of `Cn1ncc2c(=O)[nH]c(CN3CCC(Cc4ccccc4)CC3)nc21`, the Percent Effect was -5.37%.
In the case of `COC(=O)CN(C)C1CCc2ccccc21` (stereo not given), the Percent Effect was -6.57%.
Still for that read-out and setting: the result for `Cc1nc2c(c(N3CC=CC3)n1)CCN(Cc1ccoc1)CC2` reads -8.35%; that for `O=S(=O)(C1CC1)N1CCO[C@H]2[C@H](OCCN3CCCC3)CC[C@@H]21`, 2.59%.
As for `Cn1nc(CNC(=O)NCc2ccc(Cl)cc2)c2c1CCOC2`, the Percent Effect was determined as 1.91%.
The same measure, in the same setting: the result for `Cc1cnn(C2CCCN(C(=O)c3ccnc(-n4ccnc4)c3)C2)c1` (stereo not given) reads 3.27%.
Regarding `c1cnc(-c2nc(CN3CCOC(Cn4cncn4)C3)cs2)nc1` (stereo not given), the Percent Effect stood at 9.26%.
On to `CC(NC(=O)N(C)Cc1ccsc1)c1ccc2c(c1)NC(=O)CO2` (stereo not given), for which the Percent Effect is -2.41%.
Still for that read-out and setting: as for `CC(C)c1cc(N2CCN(c3ccc(O)cc3)CC2)n2nccc2n1`, the figure is -1.38%.
On the same count and under the same terms, the result for `CN(C)S(=O)(=O)N1C[C@@H]2CC[C@H](C1)N(Cc1ccc3nsnc3c1)C2` reads -2.42%; that for `CNC(=O)CS(=O)(=O)C1CCN(S(=O)(=O)C2CC2)CC1`, 1.09%.
On to `COc1cc(CN2CC[C@@]3(CCCO3)[C@@H](O)C2)ccc1F`, for which the Percent Effect came out at 4.99%.
Still for that read-out and setting: as for `CCS(=O)(=O)N1CCC[C@]2(C(=O)N(C)C)CN(c3ncccn3)C[C@@H]2C1`, the figure is 2.53%.
On the same count and under the same terms, as for `CC1CCN(C(=O)c2ccn(COc3ccc(F)cc3)n2)CC1`, the figure is 9.51%.
The same measure, in the same setting: as for `Cc1ccc2oc(C(=O)N3CCc4nnc(N(C)C)cc4C3)cc2n1`, the figure is 1.25%; as for `CN1CCN(C(=O)c2cccc(OCc3cscn3)c2)CC1`, 0.522%.
Turning to `CC(C)(C)c1nc(CN(Cc2cccs2)C2CCS(=O)(=O)C2)no1` (stereo not given), the Percent Effect stood at 1.32%.
With `CCS(=O)(=O)N1Cc2nccn2CC(Cn2nc(C)nc2C)C1` (stereo not given), the Percent Effect turned out to be 0.776%.
Still for that read-out and setting: the result for `Cc1n[nH]c(C2CN(C(=O)c3cc(C4CC4)[nH]n3)CCO2)n1` (stereo not given) reads 1.87%.
The same measure, in the same setting: the result for `CCn1c(C(=O)N2CCN(C(=O)NC(C)C)CC2)cc2ccccc21` reads 2.76%; that for `CNc1cncc(C2CCCN(S(C)(=O)=O)C2)n1` (stereo not given), 5.76%.
The same measure, in the same setting: the result for `CC(=O)c1ccccc1C(=O)NCC1(CO)CC1` reads 2.82%; that for `COCc1cncc2c1CCN(C(=O)c1ccc(C)o1)C2`, 8.15%; that for `Cn1cc(-c2nnn3c2COC(CNCc2nccs2)C3)cn1` (stereo not given), -4.41%.
Take `Cc1cncc(C(=O)N2Cc3ccccc3C3(CCN(C)CC3)C2)c1`: the Percent Effect is -2.03%.
For the compound `CS(=O)(=O)c1ccccc1C(=O)NCCCN1CCc2ccccc2C1`, the Percent Effect is -6.45%.
Take `CNC(=O)C(NC(=O)c1nccn2ccnc12)c1ccc(F)c(F)c1` (stereo not given): the Percent Effect was 0.0141%.
On the same count and under the same terms, the result for `COc1cccc2c1OCC(C(=O)N1CCN(S(C)(=O)=O)CC1)C2` (stereo not given) reads -3.14%; that for `O=C1COc2cc(C(=O)NS(=O)(=O)c3ccccc3F)ccc2N1`, -0.702%.
Same read-out and setting: the result for `Cc1ccc(CN2Cc3nnn(C)c3C(COCCN(C)C)C2)s1` (stereo not given) reads -3%; that for `COC(=O)c1sccc1S(=O)(=O)N1CCC(Oc2cccnn2)CC1`, -2.42%.
Turning to `CC(C(N)=O)N(C)CCCc1cc(-c2ccccc2)no1` (stereo not given), the Percent Effect amounted to 4.08%.
Same read-out and setting: the result for `CC(C)c1nc(C2CCCN(C(=O)CCCn3cncn3)C2)no1` (stereo not given) reads 9.5%; that for `COc1ccc2c(ccn2CCC(=O)O)c1`, -2.82%.
On the same count and under the same terms, as for `CNC(=O)Nc1cc(-c2ccccc2C)nn1CCO`, the figure is 10.9%; as for `O=C(c1cnco1)N1C[C@@H]2CC[C@H](Oc3ccccc3F)[C@@H]2C1`, -1.03%.
Turning to `CC(C)c1nn(C)c(Cl)c1CNCC(O)c1cccc(F)c1` (stereo not given), the Percent Effect is -0.173%.

Another assay deals with Shiga toxin 2 (Escherichia coli O157:H7) (UniProt P09385+P09386). As to the kind of experiment: E. coli 0.157:H7 Shiga Toxin SOP - stx2 screening assay. The format is functional. More on the design: scale not given: direction of the effect not stated beside the values. The following applies: 30 µM.
With `Cc1ccc2cnn(CCC(=O)NCc3c(C)nn(C)c3C)c2c1`, the Percent Effect was -18.4%.
Still for that read-out and setting: the result for `Cc1noc(C2CCC3(CCN(C(=O)c4c(C)noc4C)CC3)O2)n1` (stereo not given) reads 16.1%; that for `Cc1noc([C@H]2C[C@@H]3CCN(CC4CC4)C[C@H]3O2)n1`, -8.04%; that for `Cn1ncc2c(=O)[nH]c(CN3CCC(Cc4ccccc4)CC3)nc21`, 0.0557%.
As to `COC(=O)CN(C)C1CCc2ccccc21` (stereo not given), the Percent Effect came to 28.1%.
Same read-out and setting: the result for `Cc1nc2c(c(N3CC=CC3)n1)CCN(Cc1ccoc1)CC2` reads -69.4%; that for `O=S(=O)(C1CC1)N1CCO[C@H]2[C@H](OCCN3CCCC3)CC[C@@H]21`, -32.7%.
Still for that read-out and setting: the result for `Cn1nc(CNC(=O)NCc2ccc(Cl)cc2)c2c1CCOC2` reads -9.65%.
As for `Cc1cnn(C2CCCN(C(=O)c3ccnc(-n4ccnc4)c3)C2)c1` (stereo not given), the Percent Effect was -22.4%.
Same read-out and setting: as for `c1cnc(-c2nc(CN3CCOC(Cn4cncn4)C3)cs2)nc1` (stereo not given), the figure is 18.3%.
With `CC(NC(=O)N(C)Cc1ccsc1)c1ccc2c(c1)NC(=O)CO2` (stereo not given), the Percent Effect came to 18.1%.
Turning to `CC(C)c1cc(N2CCN(c3ccc(O)cc3)CC2)n2nccc2n1`, the Percent Effect is 15%.
Still for that read-out and setting: the result for `CN(C)S(=O)(=O)N1C[C@@H]2CC[C@H](C1)N(Cc1ccc3nsnc3c1)C2` reads -1.59%; that for `CNC(=O)CS(=O)(=O)C1CCN(S(=O)(=O)C2CC2)CC1`, -3.71%; that for `COc1cc(CN2CC[C@@]3(CCCO3)[C@@H](O)C2)ccc1F`, 3%.
For the compound `CCS(=O)(=O)N1CCC[C@]2(C(=O)N(C)C)CN(c3ncccn3)C[C@@H]2C1`, the Percent Effect was -34.5%.
Consider `CC1CCN(C(=O)c2ccn(COc3ccc(F)cc3)n2)CC1`, for which the Percent Effect is -44.1%.
The same measure, in the same setting: the result for `Cc1ccc2oc(C(=O)N3CCc4nnc(N(C)C)cc4C3)cc2n1` reads -14.3%; that for `CN1CCN(C(=O)c2cccc(OCc3cscn3)c2)CC1`, -26.5%.
Same read-out and setting: the result for `CC(C)(C)c1nc(CN(Cc2cccs2)C2CCS(=O)(=O)C2)no1` (stereo not given) reads 24.2%.
For the compound `CCS(=O)(=O)N1Cc2nccn2CC(Cn2nc(C)nc2C)C1` (stereo not given), the Percent Effect stood at 6.38%.
Same read-out and setting: the result for `Cc1n[nH]c(C2CN(C(=O)c3cc(C4CC4)[nH]n3)CCO2)n1` (stereo not given) reads 23.4%; that for `CCn1c(C(=O)N2CCN(C(=O)NC(C)C)CC2)cc2ccccc21`, 18.3%; that for `CNc1cncc(C2CCCN(S(C)(=O)=O)C2)n1` (stereo not given), 2.62%.
Consider `CC(=O)c1ccccc1C(=O)NCC1(CO)CC1`, for which the Percent Effect was -19.8%.
As to `COCc1cncc2c1CCN(C(=O)c1ccc(C)o1)C2`, the Percent Effect is -6.15%.
For the compound `Cn1cc(-c2nnn3c2COC(CNCc2nccs2)C3)cn1` (stereo not given), the Percent Effect is -39.2%.
Same read-out and setting: as for `Cc1cncc(C(=O)N2Cc3ccccc3C3(CCN(C)CC3)C2)c1`, the figure is -1.24%.
Still for that read-out and setting: the result for `CS(=O)(=O)c1ccccc1C(=O)NCCCN1CCc2ccccc2C1` reads -24.7%; that for `CNC(=O)C(NC(=O)c1nccn2ccnc12)c1ccc(F)c(F)c1` (stereo not given), 14.2%.
`COc1cccc2c1OCC(C(=O)N1CCN(S(C)(=O)=O)CC1)C2` (stereo not given): the Percent Effect was determined as 14.3%.
Turning to `O=C1COc2cc(C(=O)NS(=O)(=O)c3ccccc3F)ccc2N1`, the Percent Effect turned out to be 0.482%.
On the same count and under the same terms, as for `Cc1ccc(CN2Cc3nnn(C)c3C(COCCN(C)C)C2)s1` (stereo not given), the figure is -6.76%.
For the compound `COC(=O)c1sccc1S(=O)(=O)N1CCC(Oc2cccnn2)CC1`, the Percent Effect is -7.45%.
Still for that read-out and setting: as for `CC(C(N)=O)N(C)CCCc1cc(-c2ccccc2)no1` (stereo not given), the figure is 15%; as for `CC(C)c1nc(C2CCCN(C(=O)CCCn3cncn3)C2)no1` (stereo not given), 9.71%; as for `COc1ccc2c(ccn2CCC(=O)O)c1`, -49%.
As to `CNC(=O)Nc1cc(-c2ccccc2C)nn1CCO`, the Percent Effect was -22%.
Same read-out and setting: as for `O=C(c1cnco1)N1C[C@@H]2CC[C@H](Oc3ccccc3F)[C@@H]2C1`, the figure is -75.8%; as for `CC(C)c1nn(C)c(Cl)c1CNCC(O)c1cccc(F)c1` (stereo not given), 10.3%.

The values above are taken from ChEMBL document CHEMBL3988442, “University of Dundee, Small-Polar-MMV Screening Library” (2021).
